“And” between values parts separate entries of the source, which are not always exact repeats. Equal values may be shown once. The source made the active and inactive calls.

A short description of test [1]: optical density shifts of acrAB sulA E. coli – strain DRC41, OD650, 48 h, E. coli filamentation inducer project, primary screen (AID 1152).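 Note: E. coli MC1000 strain DRC41 lacking acrAB efflux pump and sulA.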 As to conditions: higher = more signal, called active from +8 up or from −8 down.
Test [2] is described as follows: probe aLefty1 binding on compound microarray – biochemical, small-molecule microarray, 635/667 nm fluorescence, primary screen (AID 1153).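 Note: score merges spot fluorescence with signal-to-noise ratio from the scanned slide images.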 To be noted: higher = more signal.
Test [3] is described as follows: plasmodial surface anion channel blockers, osmotic lysis – cell-based, P. falciparum Indochina, OD700, 1 h, primary screen (AID 1154). To be noted: P. falciparum Indochina infected RBC osmotic lysis, higher = more signal, called active from +8 up or from −8 down.
Test [4] is described as follows: plasmodial surface anion channel blockers, osmotic lysis – cell-based, P. falciparum Indochina, OD700, 2 h, primary screen (AID 1155).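 Note: lysis reports solute entry through the parasite surface anion channel PSAC.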 To be noted: P. falciparum Indochina infected erythrocytes, higher = more signal, called active from +8 up or from −8 down.
Test [5] is described as follows: changes in parasitized red cell lysis, either direction – P. falciparum Indochina, OD700, 3 h, PSAC antagonist project, primary screen (AID 1156). To be noted: P. falciparum-infected erythrocytes, osmotic lysis, higher = more signal, called active from +8 up or from −8 down.
Test [6] can be described thus: plasmodial surface anion channel blockers, osmotic lysis – cell-based, P. falciparum Indochina, OD700, 18 h, primary screen (AID 1157). As to conditions: P. falciparum Indochina infected erythrocytes, osmotic lysis OD700, 18 h; higher = more signal, called active from +8 up or from −8 down.
A short description of test [7]: S6 kinase pathway phospho-S6 level changes – cell-based, A549, cytoblot, luminescence, serum-stimulated, primary screen (AID 1158).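 Note: serum-stimulated A549 lung adenocarcinoma cells; signal is phosphorylated S6 detected by cytoblot immunostaining with HRP secondary.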 To be noted: 5 h, higher = more signal.
The target of test [8] is NADPH oxidase 2 (Homo sapiens) (UniProt P04839). Description: compounds shifting NOX2 Amplex Red fluorescence – cell-based, HEK293-NOX2, PMA-stimulated, NOX inhibitor project, primary screen (AID 1159). Note: test concentration not given here. As to conditions: 45 min, higher = more signal, called active from +8 up or from −8 down.
Chain of NADPH oxidase 2 (Homo sapiens) (P04839 whole entry, looked up): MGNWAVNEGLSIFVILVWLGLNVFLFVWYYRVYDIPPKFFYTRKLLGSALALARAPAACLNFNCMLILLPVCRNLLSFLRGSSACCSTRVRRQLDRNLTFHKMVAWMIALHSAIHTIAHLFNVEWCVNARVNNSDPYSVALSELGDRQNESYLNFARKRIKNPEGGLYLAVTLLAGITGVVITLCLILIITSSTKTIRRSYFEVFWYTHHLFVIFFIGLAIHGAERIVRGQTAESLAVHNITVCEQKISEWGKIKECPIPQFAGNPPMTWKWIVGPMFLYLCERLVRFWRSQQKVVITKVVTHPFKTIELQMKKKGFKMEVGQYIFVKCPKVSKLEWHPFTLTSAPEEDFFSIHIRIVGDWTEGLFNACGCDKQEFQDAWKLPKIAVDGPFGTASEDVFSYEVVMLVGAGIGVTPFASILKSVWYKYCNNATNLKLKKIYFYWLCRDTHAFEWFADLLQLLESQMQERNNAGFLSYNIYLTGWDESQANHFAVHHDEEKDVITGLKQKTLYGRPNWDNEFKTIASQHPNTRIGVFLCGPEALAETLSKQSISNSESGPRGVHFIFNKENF
For test [9], the target named is NADPH oxidase 4 (Homo sapiens) (UniProt Q9NPH5). In words: compounds shifting NOX4 Amplex Red fluorescence – cell-based, HEK293-NOX4, tetracycline-induced, NOX inhibitor project, primary screen (AID 1160). As to conditions: HEK293-NOX4, Amplex Red H2O2 fluorescence, 45 min; higher = more signal, called active from +8 up or from −8 down.
Chain of NADPH oxidase 4 (Homo sapiens) (Q9NPH5 whole entry, looked up): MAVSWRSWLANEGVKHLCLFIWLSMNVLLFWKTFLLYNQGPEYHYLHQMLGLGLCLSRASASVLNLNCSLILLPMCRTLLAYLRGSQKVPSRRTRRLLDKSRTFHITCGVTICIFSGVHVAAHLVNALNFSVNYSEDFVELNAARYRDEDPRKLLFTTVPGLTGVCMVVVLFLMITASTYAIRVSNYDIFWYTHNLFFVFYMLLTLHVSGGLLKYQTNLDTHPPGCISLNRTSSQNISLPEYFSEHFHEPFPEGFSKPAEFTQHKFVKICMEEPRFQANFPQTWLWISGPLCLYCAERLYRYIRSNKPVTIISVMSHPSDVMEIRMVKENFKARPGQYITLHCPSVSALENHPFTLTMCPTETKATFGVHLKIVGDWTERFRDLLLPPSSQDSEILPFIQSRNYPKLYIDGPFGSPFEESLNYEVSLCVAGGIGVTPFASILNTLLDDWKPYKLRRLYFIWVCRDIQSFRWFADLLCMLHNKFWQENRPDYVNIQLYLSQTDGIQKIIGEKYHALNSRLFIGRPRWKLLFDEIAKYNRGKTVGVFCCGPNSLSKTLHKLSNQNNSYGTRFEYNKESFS
The target in test [10] is NADPH oxidase 5 (Homo sapiens) (UniProt Q96PH1). Description: compounds shifting NOX5 Amplex Red fluorescence – cell-based, HEK293-NOX5, NOX inhibitor project, primary screen (AID 1161). To be noted: HEK293-NOX5, ionomycin, 45 min, higher = more signal.
Chain of NADPH oxidase 5 (Homo sapiens) (Q96PH1 whole entry, looked up): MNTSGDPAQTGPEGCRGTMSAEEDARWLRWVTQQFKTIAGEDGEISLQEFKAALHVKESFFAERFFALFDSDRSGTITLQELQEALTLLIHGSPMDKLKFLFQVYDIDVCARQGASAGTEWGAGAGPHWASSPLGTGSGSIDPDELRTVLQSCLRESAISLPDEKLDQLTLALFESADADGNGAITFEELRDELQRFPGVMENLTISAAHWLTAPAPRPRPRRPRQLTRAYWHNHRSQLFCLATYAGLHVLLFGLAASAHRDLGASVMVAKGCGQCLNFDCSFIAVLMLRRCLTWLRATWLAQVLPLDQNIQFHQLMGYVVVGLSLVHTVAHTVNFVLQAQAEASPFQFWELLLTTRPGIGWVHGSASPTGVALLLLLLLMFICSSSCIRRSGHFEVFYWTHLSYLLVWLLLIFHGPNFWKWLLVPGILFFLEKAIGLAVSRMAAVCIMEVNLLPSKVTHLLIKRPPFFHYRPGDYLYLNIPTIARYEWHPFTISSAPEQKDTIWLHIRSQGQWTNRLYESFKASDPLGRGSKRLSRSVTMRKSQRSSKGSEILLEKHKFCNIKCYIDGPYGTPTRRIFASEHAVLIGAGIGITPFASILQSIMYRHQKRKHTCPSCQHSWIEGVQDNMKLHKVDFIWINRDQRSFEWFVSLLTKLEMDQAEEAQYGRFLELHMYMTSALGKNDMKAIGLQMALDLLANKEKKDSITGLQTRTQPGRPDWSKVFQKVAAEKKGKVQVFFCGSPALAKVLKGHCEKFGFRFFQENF
Test [11] is described as follows: compound effects on lung adenocarcinoma cell viability – A549, calcein-AM fluorescence, 48 h, basal, profiling panel (AID 1162). Note: test concentration not given here. To be noted: higher = more signal.
Test [12] is described as follows: compound effects on differentiated 3T3-L1 adipocyte viability – cell-based, 3T3-L1 adipocytes, calcein-AM fluorescence, 48 h, basal, profiling panel (AID 1163). Note: test concentration not given here. As to conditions: 3T3-L1 adipocytes viability, higher = more signal.
Test [13] can be described thus: compound effects on hepatocellular carcinoma cell viability – HepG2, calcein-AM fluorescence, 48 h, basal, profiling panel (AID 1164). Note: test concentration not given here. As to conditions: higher = more signal.
Test [14] can be described thus: compound effects on multiple myeloma cell viability – MM1S, calcein-AM fluorescence, 48 h, basal, profiling panel (AID 1165). Note: test concentration not given here. As to conditions: higher = more signal.
A short description of test [15]: calcein-AM signal in unstimulated myeloma cells – cell-based, calcein-AM fluorescence, 48 h, PK04 Diversity Set, profiling panel (AID 1166).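 Note: cells grown under basal conditions without added stimulus; test concentration not given here.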 As to conditions: RPMI8226 myeloma viability, higher = more signal.
A short description of test [16]: JC-1 mitochondrial signal, unstimulated HepG2 cells – cell-based, JC-1 fluorescence, 24 h, 100 nL compound, profiling panel (AID 1167). Note: test concentration not given here. As to conditions: HepG2 mitochondrial potential, higher = more signal.
Test [17] is described as follows: JC-1 mitochondrial signal, unstimulated adipocytes – cell-based, JC-1 fluorescence, 3T3-L1 adipocytes, 24 h, 100 nL compound, profiling panel (AID 1168). Note: test concentration not given here. To be noted: JC-1 mitochondrial fluorescence, higher = more signal, called active from +8 up or from −8 down.
A short description of test [18]: JC-1 mitochondrial signal, unstimulated myeloma cells – cell-based, JC-1 fluorescence, RPMI8226, 24 h, 100 nL compound, profiling panel (AID 1169). Note: test concentration not given here. As to conditions: JC-1 mitochondrial potential fluorescence, higher = more signal.
A short description of test [19]: JC-1 mitochondrial signal, unstimulated MM1S myeloma – cell-based, JC-1 fluorescence, 24 h, 100 nL compound, profiling panel (AID 1170). Note: test concentration not given here. As to conditions: MM1S mitochondrial potential, higher = more signal.
A short description of test [20]: resazurin metabolic signal in A549 cells – cell-based, resazurin fluorescence, 24 h, PK04 Diversity Set, profiling panel (AID 1171). Note: test concentration not given here. As to conditions: A549 viability, higher = more signal, called active from +8 up or from −8 down. In general terms: Alamar Blue is a resazurin reagent that responds to reducing activity.

As for `C[N+](C)(C)CCCCCCNC(=O)[C@H]1C[C@H]2C(=O)N[C@@H](CCCC[N+](C)(C)C)C(=O)N2[C@H]1c1cccc(OCCO)c1`, the z-score in [1] was 1.06 (inactive) and -0.391 (inactive); in test [3], 3.2 (inactive) and 3.03 (inactive); in test [4] it was 1.03 (inactive) and 1.07 (inactive); in [5], 0.0478 (inactive) and -2.4 (inactive); in test [6], 0.448 (inactive) and 0.301 (inactive); in test [7], -0.0981 and -0.617. The z-score in test [8] is -0.142 (inactive) and -0.0849 (inactive); in test [9], 0.566 (inactive) and 0.746 (inactive); in test [10], 0.749 and 0.86; in test [11], 0.47 and -0.453; in test [12], -0.32 and -0.34; in [13], 0.427 and -0.245. Besides, the z-score in [14] was 0.0606 and -0.353; in test [15] it was 0.366 and 0.635; in test [16], -0.112 and -1.53; in [17], 0.418 (inactive) and 0.566 (inactive); in test [18], -0.192 and 0.231; in [19], -0.644 and -0.272. Besides, the z-score in test [20] is -0.154 (inactive) and -0.311 (inactive). In addition, the composite z-score in test [2] was 0.212 and 1.06.
In the case of `CCOC(=O)[C@@H]1CC=C2CC1C(=O)N1CCC[C@@H]1[C@H]2O[Si](C)(C)C(C)(C)C` (stereo not given in full), the z-score in [1] is -1.02 (inactive) and -0.796 (inactive); in test [3], -0.0845 (inactive) and 0.699 (inactive); in [4], -0.474 (inactive) and 0.0056 (inactive); in test [5], -0.495 (inactive) and 0.882 (inactive); in test [6], -0.0374 (inactive) and 0.133 (inactive); in test [7] it was 0.308 and -0.0299. Besides, the z-score was -0.0861 (inactive) and -0.161 (inactive) in test [8]; 1.2 (inactive) and -0.116 (inactive) in [9]; -1.02 and -2.48 in test [10]; -0.366 and -0.566 in [11]; -0.0834 and 0.84 in test [12]; -0.45 and -1.76 in test [13]. Besides, the z-score in test [14] was -0.204 and -0.227; in test [15] it was -1.71 and -2.37; in test [16], -1.48 and 0.214; in [17], -0.649 (inactive) and 0.192 (inactive); in [18], -0.0804 and 0.132; in [19], 0.144 and 0.321. Besides, the z-score in test [20] was 0.016 (inactive) and 2.5 (inactive). For the same compound, the composite z-score in test [2] was -0.199 and -0.417.
Take `COC(=O)C1=C(C)N(Cc2ccccc2)C2=C(C(C)=O)[C@H](c3ccccc3)[C@@](O)(C(=O)OC)C(=O)N2[C@@H]1c1ccccc1`: the z-score in [1] is 0.363 (inactive) and -0.426 (inactive); in test [3], 1.65 (inactive) and 0.383 (inactive); in test [4] it was 0.441 (inactive) and -0.0277 (inactive); in [5], 1.2 (inactive) and -1.16 (inactive); in [6], 0.419 (inactive) and -0.175 (inactive); in test [7], 0.582 and 3.5. The z-score in test [8] is 2.34 (inactive) and -3.45 (inactive); in [9], 0.687 (inactive) and 0.321 (inactive); in test [10] it was 0.784 and 0.53; in test [11], 1.73 and 0.919; in test [12] it was -0.0798 and 0.56; in test [13], 0.954 and 0.364. For the same compound, the z-score was 0.592 and 0.378 in [14]; 0.604 and 0.984 in [15]; 3.1 and 0.826 in test [16]; -1.09 (inactive) and 2.47 (inactive) in [17]; -0.938 and -0.592 in [18]; -0.444 and 0.924 in test [19]. The z-score in test [20] was 1.78 (inactive) and 0.197 (inactive). Besides, the composite z-score in test [2] is -0.0908 and -0.118.
For the compound `C=C[C@@H](C)[C@H](O)c1ccc(O)c2ccccc12`, the z-score was 0.687 (inactive) and 0.0364 (inactive) in test [1]; 1.57 (inactive) and 1.31 (inactive) in test [3]; 0.651 (inactive) and 0.739 (inactive) in test [4]; -0.198 (inactive) and -0.13 (inactive) in [5]; 0.795 (inactive) and 0.599 (inactive) in test [6]; 0.166 and 0.217 in test [7]. Besides, the z-score in test [8] is -4.9 (inactive) and -4.75 (inactive); in test [9] it was -0.696 (inactive) and -0.723 (inactive); in [10], 1.07 and 1.48; in [11], -0.529 and -0.709; in test [12] it was -0.134 and 0.136; in test [13], -0.988 and -0.789. Besides, the z-score was -2.66 and -2.63 in test [14]; -0.808 and -0.695 in [15]; -1.66 and -1.91 in test [16]; -1.42 (inactive) and -0.865 (inactive) in [17]; -0.333 and -0.269 in [18]; -0.52 and 0.331 in test [19]. In addition, the z-score in test [20] is -0.28 (inactive) and -0.0127 (inactive). The composite z-score in test [2] was -0.313 and -0.104.
Consider `CC(CO)N1C(=O)[C@@H]2C3C(=O)OCCC=C[C@H]3OC23C=CCN(c2ccc4ccccc4c2)C(=O)[C@@H]13` (stereo not given in full), for which the z-score in test [1] was -0.562 (inactive) and -0.929 (inactive); in test [3] it was 3.31 (inactive) and 4.57 (inactive); in test [4], 1.28 (inactive) and 0.577 (inactive); in [5], 1.18 (inactive) and 0.724 (inactive); in test [6], 0.652 (inactive) and 0.282 (inactive); in test [7], -0.631 and -0.363. For the same compound, the z-score in test [8] is 1.68 (inactive) and 1.25 (inactive); in test [9], 0.411 (inactive) and 1.05 (inactive); in [10] it was 2.69 and 2.08; in [11], -0.288 and -0.0156; in test [12], 0.0371 and -0.217; in test [13], -0.463 and -0.565. Moreover, the z-score was 0.0923 and 1.01 in test [14]; -0.526 and -0.237 in [15]; -0.0969 and -0.0971 in [16]; -0.684 (inactive) and -1.28 (inactive) in [17]; -0.904 and 0.195 in test [18]; 0.238 and 0.275 in [19]. Also, in test [20], the z-score is -0.124 (inactive) and 0.0409 (inactive). Besides, in test [2], the composite z-score was -0.0015 and -0.673.
`C[N+](C)(C)CCCCNC(=O)[C@H]1C[C@H]2C(=O)N[C@@H](CCCC[N+](C)(C)C)C(=O)N2[C@H]1c1ccc(O)cc1`: the z-score was -0.0772 (inactive) and -0.0145 (inactive) in test [1]; -0.373 (inactive) and 0.369 (inactive) in test [3]; -0.114 (inactive) and -1.21 (inactive) in test [4]; -1.78 (inactive) and -0.688 (inactive) in test [5]; 0.154 (inactive) and -2.13 (inactive) in test [6]; -0.809 and 0.448 in test [7]. Moreover, the z-score in test [8] was -1.13 (inactive) and -2.89 (inactive); in test [9], -0.108 (inactive) and -3.27 (inactive); in test [10] it was -0.693 and -2.66; in [11] it was -0.231 and -0.502; in test [12] it was -1.46 and 0.308; in [13], -0.905 and -1.22. Besides, the z-score in [14] is -0.088 and -0.298; in test [15], -0.598 and -0.804; in test [16] it was -0.982 and -1.85; in [17], -0.258 (inactive) and -0.841 (inactive); in test [18] it was 0.629 and -0.808; in test [19], -0.588 and -0.423. Moreover, the z-score in test [20] is -0.471 (inactive) and -0.706 (inactive). For the same compound, the composite z-score in test [2] is -0.0984 and -0.447.
